# Test results as given in article PMC10943123.
# Experiments:
# [1] = target: Nuclear cap-binding protein subunit 1 (UniProt Q09161); test: cross-linking mass spectrometry
# [2] = target: Cell division cycle 5-like protein (UniProt Q99459); test: cross-link between two proteins; cross-linking mass spectrometry
# [3] = target: Pre-mRNA-processing-splicing factor 8 (UniProt Q6P2Q9); test: as above
# [4] = target: Small nuclear ribonucleoprotein-associated proteins B and B' (UniProt P14678); test: as above
# [5] = target: Splicing factor 3A subunit 2 (UniProt Q15428); test: as above
# [6] = target: U6 snRNA-associated Sm-like protein LSm4 (UniProt Q9Y4Z0); test: as above
# [7] = target: U6 snRNA-associated Sm-like protein LSm6 (UniProt P62312); test: as above
# [8] = target: WD repeat-containing protein 70 (UniProt Q9NW82); test: as above
# [9] = target: WW domain-binding protein 4 (UniProt O75554); test: as above
# [10] = target: Zinc finger CCCH domain-containing protein 18 (UniProt Q86VM9); test: as above
# [11] = target: Cell division cycle 5-like protein (UniProt Q99459); test: cross-link between two proteins; cross-linking mass spectrometry; other
# Cell division cycle 5-like protein, sequence (Q99459 whole entry): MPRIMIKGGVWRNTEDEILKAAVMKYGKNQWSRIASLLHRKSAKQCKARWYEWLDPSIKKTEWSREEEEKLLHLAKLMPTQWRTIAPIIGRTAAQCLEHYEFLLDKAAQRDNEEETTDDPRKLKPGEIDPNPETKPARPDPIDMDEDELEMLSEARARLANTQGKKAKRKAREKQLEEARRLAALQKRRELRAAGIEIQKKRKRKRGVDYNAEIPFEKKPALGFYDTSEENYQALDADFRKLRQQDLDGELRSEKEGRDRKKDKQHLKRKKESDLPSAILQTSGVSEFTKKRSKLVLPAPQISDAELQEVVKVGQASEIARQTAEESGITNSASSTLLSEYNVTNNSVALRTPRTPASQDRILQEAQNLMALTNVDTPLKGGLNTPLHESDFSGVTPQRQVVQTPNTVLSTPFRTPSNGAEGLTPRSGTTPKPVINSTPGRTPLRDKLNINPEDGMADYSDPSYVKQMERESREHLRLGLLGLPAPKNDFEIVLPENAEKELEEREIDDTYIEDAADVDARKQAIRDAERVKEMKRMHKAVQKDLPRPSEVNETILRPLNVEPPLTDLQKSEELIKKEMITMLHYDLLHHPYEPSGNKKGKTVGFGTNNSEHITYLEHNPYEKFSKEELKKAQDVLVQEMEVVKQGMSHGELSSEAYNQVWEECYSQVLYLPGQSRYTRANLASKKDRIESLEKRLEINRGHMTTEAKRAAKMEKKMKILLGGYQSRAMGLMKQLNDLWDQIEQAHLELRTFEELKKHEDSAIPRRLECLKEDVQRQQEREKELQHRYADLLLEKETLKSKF
# Zinc finger CCCH domain-containing protein 18, sequence (Q86VM9 whole entry, the tested form may be a part): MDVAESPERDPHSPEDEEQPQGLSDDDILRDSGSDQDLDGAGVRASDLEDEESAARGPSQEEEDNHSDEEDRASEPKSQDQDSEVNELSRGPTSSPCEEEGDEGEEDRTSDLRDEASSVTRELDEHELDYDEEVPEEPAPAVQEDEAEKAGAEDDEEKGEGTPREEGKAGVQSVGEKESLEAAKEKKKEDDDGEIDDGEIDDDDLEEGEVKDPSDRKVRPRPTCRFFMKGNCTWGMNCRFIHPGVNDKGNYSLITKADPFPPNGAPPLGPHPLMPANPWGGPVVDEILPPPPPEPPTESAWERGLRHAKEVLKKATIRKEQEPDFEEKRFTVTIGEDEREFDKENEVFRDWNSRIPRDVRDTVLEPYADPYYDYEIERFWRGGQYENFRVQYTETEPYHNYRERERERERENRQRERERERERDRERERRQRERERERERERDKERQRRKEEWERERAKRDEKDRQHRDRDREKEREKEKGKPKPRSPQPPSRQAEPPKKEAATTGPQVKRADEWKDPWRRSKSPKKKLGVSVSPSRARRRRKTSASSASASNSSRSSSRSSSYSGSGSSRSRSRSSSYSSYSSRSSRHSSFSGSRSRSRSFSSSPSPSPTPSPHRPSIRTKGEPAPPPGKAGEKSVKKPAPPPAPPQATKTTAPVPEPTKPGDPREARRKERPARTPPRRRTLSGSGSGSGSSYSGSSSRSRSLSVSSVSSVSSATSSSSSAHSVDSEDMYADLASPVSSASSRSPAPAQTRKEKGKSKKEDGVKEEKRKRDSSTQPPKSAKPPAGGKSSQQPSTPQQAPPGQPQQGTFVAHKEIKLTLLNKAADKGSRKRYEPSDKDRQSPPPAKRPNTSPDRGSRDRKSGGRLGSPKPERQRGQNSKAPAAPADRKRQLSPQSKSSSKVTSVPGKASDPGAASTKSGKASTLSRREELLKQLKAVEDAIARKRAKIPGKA
# Peptidyl-prolyl cis-trans isomerase H, O43447, sequence (O43447 whole entry): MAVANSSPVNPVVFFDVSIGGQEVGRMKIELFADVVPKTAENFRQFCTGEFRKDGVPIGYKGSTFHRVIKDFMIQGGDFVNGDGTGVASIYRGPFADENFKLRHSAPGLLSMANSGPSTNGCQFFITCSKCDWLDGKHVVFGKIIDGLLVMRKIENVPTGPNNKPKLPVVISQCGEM
# Splicing factor 3A subunit 2, sequence (Q15428 whole entry): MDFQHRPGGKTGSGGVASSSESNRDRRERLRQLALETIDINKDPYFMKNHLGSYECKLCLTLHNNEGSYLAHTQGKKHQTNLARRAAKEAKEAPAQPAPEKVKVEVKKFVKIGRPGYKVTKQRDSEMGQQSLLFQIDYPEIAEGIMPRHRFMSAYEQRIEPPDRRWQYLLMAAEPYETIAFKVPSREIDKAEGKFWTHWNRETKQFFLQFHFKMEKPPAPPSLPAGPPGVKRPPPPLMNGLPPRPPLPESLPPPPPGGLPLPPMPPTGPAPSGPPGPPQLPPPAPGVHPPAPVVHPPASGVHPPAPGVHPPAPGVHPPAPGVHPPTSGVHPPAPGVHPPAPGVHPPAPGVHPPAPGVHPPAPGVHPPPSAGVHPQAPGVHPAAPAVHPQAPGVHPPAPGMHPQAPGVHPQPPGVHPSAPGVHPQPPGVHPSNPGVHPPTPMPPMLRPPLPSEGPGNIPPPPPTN
# U6 snRNA-associated Sm-like protein LSm6, sequence (P62312 whole entry): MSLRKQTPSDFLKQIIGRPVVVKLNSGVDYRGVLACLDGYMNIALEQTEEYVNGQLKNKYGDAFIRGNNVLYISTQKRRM
# U6 snRNA-associated Sm-like protein LSm4, sequence (Q9Y4Z0 whole entry): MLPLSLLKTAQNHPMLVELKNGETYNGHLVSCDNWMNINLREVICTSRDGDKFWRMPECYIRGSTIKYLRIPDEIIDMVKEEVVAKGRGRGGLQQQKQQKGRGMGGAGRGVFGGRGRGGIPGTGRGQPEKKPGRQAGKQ
# WD repeat-containing protein 70, sequence (Q9NW82 whole entry, the tested form may be a part): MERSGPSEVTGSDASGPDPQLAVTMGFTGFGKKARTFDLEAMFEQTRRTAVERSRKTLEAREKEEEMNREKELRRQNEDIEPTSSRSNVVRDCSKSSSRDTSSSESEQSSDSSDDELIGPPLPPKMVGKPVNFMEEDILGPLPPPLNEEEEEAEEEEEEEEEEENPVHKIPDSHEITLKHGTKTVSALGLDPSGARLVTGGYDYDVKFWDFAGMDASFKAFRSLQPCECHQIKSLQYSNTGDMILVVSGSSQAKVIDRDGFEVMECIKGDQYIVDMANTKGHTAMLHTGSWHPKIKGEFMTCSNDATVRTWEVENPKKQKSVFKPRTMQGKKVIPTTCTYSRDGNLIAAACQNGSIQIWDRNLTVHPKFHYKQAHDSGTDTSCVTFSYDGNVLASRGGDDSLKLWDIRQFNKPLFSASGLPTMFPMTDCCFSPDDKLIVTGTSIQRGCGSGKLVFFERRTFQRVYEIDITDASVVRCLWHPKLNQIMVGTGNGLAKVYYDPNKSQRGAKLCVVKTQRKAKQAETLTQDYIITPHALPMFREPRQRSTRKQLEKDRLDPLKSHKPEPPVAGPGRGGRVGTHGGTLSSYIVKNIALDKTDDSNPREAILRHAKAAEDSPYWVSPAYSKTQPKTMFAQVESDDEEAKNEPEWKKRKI
# Nuclear cap-binding protein subunit 1, sequence (Q09161 whole entry): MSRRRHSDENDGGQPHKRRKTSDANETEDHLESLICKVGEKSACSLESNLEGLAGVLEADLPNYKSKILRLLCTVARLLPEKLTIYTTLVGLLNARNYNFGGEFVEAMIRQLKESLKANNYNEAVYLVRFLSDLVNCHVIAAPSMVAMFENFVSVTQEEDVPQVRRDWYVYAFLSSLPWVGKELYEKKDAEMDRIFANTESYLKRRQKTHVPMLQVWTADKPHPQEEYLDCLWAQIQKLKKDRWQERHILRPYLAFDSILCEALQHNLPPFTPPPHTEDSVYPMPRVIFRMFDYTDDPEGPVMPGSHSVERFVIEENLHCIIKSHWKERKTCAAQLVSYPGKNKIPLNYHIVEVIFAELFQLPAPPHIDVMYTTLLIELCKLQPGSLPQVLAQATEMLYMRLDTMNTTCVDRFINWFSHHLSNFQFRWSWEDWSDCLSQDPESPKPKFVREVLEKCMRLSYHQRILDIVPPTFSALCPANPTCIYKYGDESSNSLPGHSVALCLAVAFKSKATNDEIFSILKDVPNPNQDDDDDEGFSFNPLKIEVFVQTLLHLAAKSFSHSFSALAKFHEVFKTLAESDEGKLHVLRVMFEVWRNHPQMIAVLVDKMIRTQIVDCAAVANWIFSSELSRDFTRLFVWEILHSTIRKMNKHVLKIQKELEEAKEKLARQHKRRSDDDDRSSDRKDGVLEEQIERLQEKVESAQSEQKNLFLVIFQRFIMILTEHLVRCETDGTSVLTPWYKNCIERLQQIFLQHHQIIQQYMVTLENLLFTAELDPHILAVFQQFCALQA
# WW domain-binding protein 4, sequence (O75554 whole entry, the tested form may be a part): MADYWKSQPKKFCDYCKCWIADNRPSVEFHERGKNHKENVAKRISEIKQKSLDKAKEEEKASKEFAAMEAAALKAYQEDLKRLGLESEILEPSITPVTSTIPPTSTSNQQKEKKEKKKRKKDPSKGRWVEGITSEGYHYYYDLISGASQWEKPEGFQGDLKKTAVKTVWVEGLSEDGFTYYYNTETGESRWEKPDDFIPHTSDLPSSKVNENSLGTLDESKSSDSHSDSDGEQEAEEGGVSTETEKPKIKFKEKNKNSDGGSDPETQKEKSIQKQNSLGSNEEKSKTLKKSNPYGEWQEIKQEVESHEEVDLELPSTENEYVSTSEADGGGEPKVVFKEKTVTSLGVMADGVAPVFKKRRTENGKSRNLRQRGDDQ
substance,measurement,setting,value
"Nuclear cap-binding protein subunit 2, P52298",listed as a hit,[1],yes
"U5 small nuclear ribonucleoprotein 40 kDa protein, Q96DI7",listed as a hit,[2],yes
"Thioredoxin-like protein 4A, P83876",listed as a hit,[3],yes
"U2 small nuclear ribonucleoprotein B'', P08579",listed as a hit,[4],yes
"Splicing factor 3B subunit 4, Q15427",listed as a hit,[5],yes
"U6 snRNA-associated Sm-like protein LSm7, Q9UK45",listed as a hit,[6],yes
"U4/U6 small nuclear ribonucleoprotein Prp3, O43395",listed as a hit,[7],yes
"Pre-mRNA-processing factor 17, O60508",listed as a hit,[8],yes
"Peptidyl-prolyl cis-trans isomerase H, O43447",listed as a hit,[9],yes
"Nuclear cap-binding protein subunit 1, Q09161",listed as a hit,[10],yes
"U5 small nuclear ribonucleoprotein 200 kDa helicase, O75643",listed as a hit,[11],yes
